# In the library only some 11% were active in any assay of this set; here they are far more common.
# hNpr1 antagonist: blocks ANP-stimulated signaling of human Npr1 receptor; HEK293 hNpr1 GloSensor cGMP, ANP-stimulated luminescence; Potency, µM (top dose mostly 46.3 µM), without a hit: top-dose activity change, negative = inhibition, most hits filed as inhibitors; 1.6% of 76,000 active; calls by dose curve; further: nearly all actives have a fitted effect of over 60% in size
#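 Compound pre-incubated 30 min at room temperature on GloSensor-loaded HEK293 cells stably carrying hNpr1 and the pGS-40F cGMP biosensor. Stimulation uses hNppA at 0.1 nM final; luminescence is taken at baseline and 20 min post-agonist.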
# NIH3T3 tox: cytotoxic compounds in NIH 3T3 cells; NIH 3T3 viability, CellTiter-Glo ATP luminescence, 48-72 h; Potency, µM (highest dose often 96.7 µM), for inactives: top-dose activity change, negative = cytotoxicity, actives largely listed as inhibitors; 4.3% of 94,000 active; AID 1345082; further: nearly all actives have a fitted effect of over 55% in size
#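 Cells were seeded at 400 per well, treated with pin-transferred compound, and kept 48 or 72 hr at 37 °C before CellTiter-Glo addition and luminescence imaging of cellular ATP.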
# HEK293 tox: HEK 293 cell cytotoxicity. HEK 293 viability, ATP luminescence (CellTiter-Glo), 48-72 h. Potency, µM (doses to about 115 µM), for the others: at the top dose activity change, negative = cytotoxicity, actives largely listed as inhibitors. 6.6% of 94,000 active. AID 1345083; further: nearly all actives have a fitted effect of over 60% in size
#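 Viability of HEK 293 cells, plated at 250 cells/well, was judged by cellular ATP after compound treatment for 48 or 72 hr. Luminescence was imaged 10 min after CellTiter-Glo addition at room temperature.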
# FLuc inh: blocks purified firefly luciferase enzyme activity | P08659 | purified P. pyralis luciferase, luminescence, biochemical | Potency, µM (highest dose often 115 µM), most hits filed as inhibitors | 2.5% of 76,000 active | AID 1347043; further: nearly all actives have a fitted effect of over 65% in size
# Target sequence (P08659 whole entry, looked up): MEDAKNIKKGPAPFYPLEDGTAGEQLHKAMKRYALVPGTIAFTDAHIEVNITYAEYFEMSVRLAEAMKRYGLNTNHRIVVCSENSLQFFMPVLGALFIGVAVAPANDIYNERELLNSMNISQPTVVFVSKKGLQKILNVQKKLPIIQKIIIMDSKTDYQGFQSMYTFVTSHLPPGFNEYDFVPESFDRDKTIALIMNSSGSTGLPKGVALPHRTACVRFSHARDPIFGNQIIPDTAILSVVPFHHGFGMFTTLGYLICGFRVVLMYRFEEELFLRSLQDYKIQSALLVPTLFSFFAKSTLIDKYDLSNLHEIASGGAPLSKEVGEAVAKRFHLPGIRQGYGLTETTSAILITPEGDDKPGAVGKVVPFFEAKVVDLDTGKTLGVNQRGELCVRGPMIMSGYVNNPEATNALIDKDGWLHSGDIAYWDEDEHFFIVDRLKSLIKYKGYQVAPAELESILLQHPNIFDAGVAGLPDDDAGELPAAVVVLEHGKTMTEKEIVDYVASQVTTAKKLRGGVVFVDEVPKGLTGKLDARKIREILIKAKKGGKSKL
#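 Biochemical qHTS: compound (6-point titration) added to 10uM D-luciferin plus 10uM ATP in Tris acetate pH 7.5 buffer with Mg, Tween-20 and BSA, then purified enzyme at 10nM; light output imaged.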
# An asterisk follows results filed as active; i = inactive; ? = inconclusive; / = not tested or not shown; [ ] = remark or other dose. Unless noted, the call rests on the fitted dose curve; in most records, active means well fitted curve in the direction sought with a large enough effect; inconclusive means small, poorly fitted or top-dose-only effect, or another doubt; inactive means no such curve, though single readings can be large; an effect the other way counts as inactive or inconclusive. On the % scale 0 is the no-effect control and ±100 the full control effect; potency means the concentration at half of the fitted maximal effect.
SMILES,hNpr1 antagonist,NIH3T3 tox,HEK293 tox,FLuc inh
CC(C)NC(=O)C[C@@H]1CCNC[C@@H]1Cc1cc(-c2ccccc2)on1,0%[70.6 µM],-26%[174 µM],-27%[172 µM],i
CN(Cc1ccc(F)cc1)C1CCCc2ccccc21 (stereo not drawn),1%[70.6 µM],2%[138 µM],-10%[172 µM],i
O=C1CCCCC(C(=O)NCc2ccc(F)cc2)N1 (stereo not drawn),4%,5%,-1%,i
Cn1cc(-c2ccc3c(n2)CN(Cc2ccc(C(F)(F)F)cc2)C(=O)CO3)cn1,-16%[70.6 µM],32µM*,?,i
O=C(NCc1cccc(Cl)c1)C1CN(C2CCCC2)C(=O)N1 (stereo not drawn),/,-27%[138 µM],-10%[172 µM],/
COc1ccccc1CN1CCc2ncc(C(=O)Nc3ccccc3)n2CC1,-1%[70.6 µM],?,?,i
COc1ccc(NC(=O)N2CC(c3nnc(-c4ccncc4)o3)C3(CCOCC3)C2)cc1 (stereo not drawn),-8%,?,-5%,i
O=C(c1cccc(F)c1)N1CCC(c2n[nH]c(=O)n2-c2ccccc2)CC1,0%,-2%,10%,i
O=C(NCc1ccnc2[nH]ccc12)c1cccc(Br)c1,7%[70.6 µM],-14%[138 µM],-2%[172 µM],?
C[S+](=O)([O-])N1CCC(Cn2ccc3c(N4CCOCC4)nc(-c4ccncc4)cc32)CC1,3%,28µM*,?,i
O=C(Cc1c[nH]c2ncc(-c3ccccc3)cc12)Nc1ccc(N2CCOCC2)cc1,-23%[70.6 µM],25µM*,63µM*,i
CC(=O)N1CCc2cc(S(=O)(=O)CCC(=O)N3CCCC(Cc4nncn4CC4CC4)C3)ccc21 (stereo not drawn),2%,-4%,-23%,i
Cn1cnc2cc(-c3cccc(C(F)(F)F)c3)cc(C(=O)NCc3cccnc3)c21,-6%[70.6 µM],?,100µM*,i
Oc1ccccc1CN1CCC[C@H]1c1nc(-c2ccc(N3CCOCC3)nc2)no1,4%[70.6 µM],?,?,?
CSc1ccc(-c2cccc(C(=O)NCC(=O)NCc3ccc(C(F)(F)F)cc3)c2)cc1,/,?,45µM*,/
CN(C)C(=O)c1ccc(-c2cnc3[nH]cc(CC(=O)N4CCOCC4)c3c2)cc1,-2%[70.6 µM],?,?,i
O=C(NCC(=O)N1CCC(c2ccccc2)CC1)c1cccc(-c2ccsc2)c1,/,?,35µM*,/
COc1ccc(-c2ncc3c(n2)OCCN(C)C3=O)cc1OC,2%[70.6 µM],?,i,40µM*
COC(=O)C1=C(C)N=C2SC=C(CC(=O)NCC3CCCO3)N2C1c1ccccc1F (stereo not drawn),-12%,-21%,-27%,i
CCOc1ccccc1C(=O)N1CCC2(CC1)NC(=O)N(c1cccc(Cl)c1)N2,-6%,?,32µM*,i
c1ccc(CN2CC[C@H](c3nnc(Cc4c[nH]c5ccccc45)o3)C2)cc1,2%[70.6 µM],?,?,i
CCCc1nc(C(=O)NCc2ccc(-n3ccnc3C)cc2)cs1,-27%,?,20µM*,i
O=C(NCc1ccc2c(c1)OCO2)c1ccc2nnc(-c3ccc(C(F)(F)F)cc3)n2c1,/,-30%,?,/
Cc1ccc(NC(=O)N2CCC(CCNC(=O)c3cccc(F)c3)CC2)cc1,-4%,-25%,-11%,i
NCc1ccccc1-c1cc(F)cc(F)c1,/,-11%[138 µM],-18%[172 µM],/
SMILES,hNpr1 antagonist,NIH3T3 tox,HEK293 tox,FLuc inh
COc1ccc(Cn2c(-c3ccc(F)cc3)nc(C)c(CCO)c2=O)cc1F,5%,?,?,i
O=C1NC(=NC2CCCC2)C2(CCN(CC3CCCCC3)CC2)N1c1cc(F)cc(F)c1,/,-13%,-23%,/
COc1ccc(C(=O)N2CCN3C(=O)N(C4CCOCC4)C[C@H]3C2)cc1,3%[70.6 µM],-19%[138 µM],-16%[172 µM],i
O=C(c1ccccc1F)N1CC(Oc2ccc(F)cc2F)C1,/,-20%,-14%,/
COCCN1CCOC2(CCN([S+](=O)([O-])c3cccc(C)c3)CC2)C1=O,-1%[70.6 µM],89µM*,1%[172 µM],i
COc1cccc(-c2ccccc2NC(=O)C2CCN(CC=C(C)C)CC2)c1,4%,20µM*,?,i
O=C(Nc1cccc(F)c1)C1CCCN(Cc2cccc(-c3ccc(F)cc3F)c2)C1 (stereo not drawn),/,45µM*,20µM*,/
CN(Cc1ccccc1)C(=O)c1ccnc(-c2nnc3ccc(Nc4ccccc4)nn23)c1,?,?,20µM*,i
Oc1ccccc1CN1CCNc2cc(Nc3cccnc3)ncc2C1,-7%[70.6 µM],?,63µM*,?
COc1ccc(CN2CCc3oc(C)c(C(=O)N4CCN(c5ncccn5)CC4)c3C2)cc1,-13%,?,?,?
CC(C)c1ccc(CN2CC[C@@H]3OCC(=O)N(Cc4ccccc4)[C@H]3CC2)cc1,?,35µM*,32µM*,i
O=C1NC(=NC2CCCC2)C2(CCN(CC3CCCCC3)C2)N1c1cc(F)cc(F)c1 (stereo not drawn),/,?,35µM*,/
COc1ccc(C(=O)N[C@@H]2CN(C(=O)Nc3ccccc3)CCC[C@H]2O)cc1,-4%[70.6 µM],?,?,i
COc1ccccc1CNC(=O)[C@@H]1Cc2cn(C)c3cccc(c23)[C@H](CC(C)C)N1,-20%[70.6 µM],50µM*,45µM*,i
COc1ccc(-c2ccc3c(n2)CN(Cc2ccccc2)C(=O)CO3)cc1F,-17%[70.6 µM],79µM*,79µM*,i
Cc1ccc(NC(=O)N2CCCC(Cn3c(C4CC4)nc4cccnc43)C2)cc1 (stereo not drawn),5%,?,-12%,i
O=C(Cc1ccccc1)N1CCC(Cc2nc(-c3ccccc3)n[nH]2)CC1,-1%,-25%,?,i
CN(C)CCNC(=O)c1ccc2c(c1)C1(CCN(CC3CC3)C1)CN2Cc1ccccc1 (stereo not drawn),-9%[70.6 µM],32µM*,45µM*,i
CC(C(=O)N1CCC2(CC1)N(Cc1ccccc1)C(=O)CS2(=O)=O)c1ccccc1 (stereo not drawn),/,?,2%,/
O=C(CN1CCCc2nc(-c3ccncc3)ncc2C1=O)NCc1cc(F)ccc1F,?,?,?,i
Oc1ccccc1-c1cc(C2=CCOCC2)c2cncn2c1,-2%[70.6 µM],63µM*,100µM*,i
C[S+](=O)([O-])N1C[C@H](C(=O)Nc2cccc(Cl)c2)C[C@@H]1c1ccc(F)cc1,1%[70.6 µM],?,?,i
COc1cc(-c2onc(C)c2C(=O)NCCCCc2ccccc2)cc(OC)c1OC,-5%,?,89µM*,i
COc1ccc(C)cc1NC(=O)CC1CCCN(c2cnn(CC3CC3)c(=O)c2)C1 (stereo not drawn),-2%,?,?,i
CCCn1cc(-c2ccncc2)cc1C(=O)N1CCN(c2ccccc2OC)CC1,-17%,-5%,-12%,i
CN(C)C(=O)C1CCCN(c2ccnc3ccnn23)C1 (stereo not drawn),/,-28%[138 µM],-10%[172 µM],/

# Screens deposited in PubChem BioAssay by National Center for Advancing Translational Sciences (NCATS).
